High-throughput results: PubChem BioAssay, several laboratories
ERb SRC1 inh – ER-beta (human) coactivator binding inhibition; Q92731; TR-FRET ER-beta LBD / SRC1-Cy5 peptide binding; receptor agonist-loaded with 1 µM estradiol; inhibition, % at 25.6 µM; 86,000 compounds, 1.3% hits;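 active means compounds whose percent inhibition of the receptor-coactivator binding signal exceeds about 50% in the single-dose screen, limit read from the data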;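 further: 0% = receptor plus peptide wells without compound and 100% = peptide-only wells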
Target sequence (Q92731 whole entry, looked up, the tested form may be a part): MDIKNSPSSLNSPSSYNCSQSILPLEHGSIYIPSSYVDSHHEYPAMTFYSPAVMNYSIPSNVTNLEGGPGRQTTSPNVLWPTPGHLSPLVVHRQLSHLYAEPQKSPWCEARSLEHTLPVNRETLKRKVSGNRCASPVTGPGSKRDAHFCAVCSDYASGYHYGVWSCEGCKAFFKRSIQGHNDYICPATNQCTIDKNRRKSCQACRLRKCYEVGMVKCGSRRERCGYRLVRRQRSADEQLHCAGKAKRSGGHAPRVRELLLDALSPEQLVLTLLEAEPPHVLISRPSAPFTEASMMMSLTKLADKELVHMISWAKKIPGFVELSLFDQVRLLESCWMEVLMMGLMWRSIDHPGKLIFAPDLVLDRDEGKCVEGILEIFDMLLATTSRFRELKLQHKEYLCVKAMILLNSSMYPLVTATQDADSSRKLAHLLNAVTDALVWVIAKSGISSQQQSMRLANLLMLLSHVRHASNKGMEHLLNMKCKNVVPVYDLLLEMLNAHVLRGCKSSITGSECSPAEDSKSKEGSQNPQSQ
Smad3 FoxH1 inh – inhibitors of human Smad3 transcription factor binding; inhibition, % at 25 µM; TR-FRET Smad3/Dy647-FoxH1 peptide binding, europium anti-His; P84022; 88,000 compounds, 0.29% hits;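 active means compounds that reduce the energy-transfer binding signal between the protein and its labelled peptide by more than half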;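 further: 0% = Smad3 plus labelled peptide maximal FRET and 100% = peptide-only background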
ERa SRC1 inh – ER-alpha (human) coactivator binding inhibition | AID 629 | TR-FRET ER-alpha LBD / SRC-1 peptide, estradiol-bound | inhibition, % at 25.6 µM | 86,000 compounds, 1.7% hits; in the data active means inhibition above about 50%;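 further: 0% = receptor plus peptide control and 100% = peptide only without receptor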
ERa coact pot – enhances coactivator binding to human estrogen receptor alpha. P03372. TR-FRET ERalpha-LBD/SRC-Cy5 coactivator binding, 2 h; 100 = basal binding, no effect. coactivator binding (% of control), % at 25.6 µM. 86,000 compounds, 1.3% hits. AID 639; in the data active means activity above about 200%;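 further: binding measured in presence of low estradiol as agonist stimulus; 0% = peptide alone without receptor and 100% = receptor with peptide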
Candida biofilm – kills Candida albicans biofilms | C. albicans biofilm + clotrimazole, Alamar Blue | inhibition, % at 6 µM | 85,000 compounds, 0.14% hits | AID 834;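 active means inhibition above 20%; inactive means inhibition below 20%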;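 further: preformed 24 hr biofilms exposed to compound for 48 hr; 0% = biofilm without compound and 100% = blank killed by clotrimazole plus chlorhexidine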
* marks the source's active call; other numbers are inactive results; x = no result given; [ ] = another dose, or the depositor's remark. A selection: hits, their analogues and other compounds. The true share with any hit is near 3.8%.

SMILES	ERb SRC1 inh	Smad3 FoxH1 inh	ERa SRC1 inh	ERa coact pot	Candida biofilm
COc1ccc(C(=O)Nc2sc3c(c2C(=O)NCc2ccco2)CCCC3)cc1OC	11	1	10	228*	6
O=C(COC(=O)C1CC2C=CC1C2)NCc1ccco1 (centres undefined)	57*	12	72*[fluorescence artefact?]	162	8
CC(C)(C)C(=O)CNS(=O)(=O)c1ccc(S(=O)(=O)NC2CCCC2)cc1	2	10	6	284*[fluorescence artefact?]	5
Cc1nc2sccn2c1-c1nc(-c2cc3ccccc3o2)cs1	28	-1	61*	90	7
CN1CCN(Cc2nc3cccc4c3c([n+]2[O-])-c2ccccc2-4)CC1	x	6	x	x	x
N=c1c(C(=O)NCc2ccco2)cc2c(=O)n3ccccc3nc2n1CCc1ccccc1	50*	-5	81*[fluorescence artefact?]	48	3
Cc1cc(C)nc(NC(=O)CSc2nn(C)c(=S)s2)n1	33	8	65*	47	6
COc1nc(C)nc(NC(=O)NS(=O)(=O)c2ccc(C)cc2)n1	51*[fluorescence artefact?]	-10	5	80	5
O=C(O)C(Cl)(c1ccccc1)c1ccccc1	x	-8	x	x	x
O=C(O)C1(C(=O)O)CCN(S(=O)(=O)c2ccccc2)CC1	x	25	x	x	x
Cc1ccc(CN2CCN(Cc3ccc(C)o3)[C@@H](C)C2)o1	x	23	x	x	x
N#Cc1ccc(-c2cccnc2)nc1SCC(=O)Nc1sc2c(c1C#N)CCC2	66*	4	85*	53	6
Cc1ccc(C(C(=O)NC(C)(C)C)N(Cc2cccs2)C(=O)c2csnn2)cc1 (centres undefined)	-4	5	60*	114	9
O=C(NCCc1ccccc1)c1cc2ncc(Br)cn2n1	77*[fluorescence artefact?]	19	77*[fluorescence artefact?]	41	5
CCOc1ccccc1N1CCN(Cc2cccc(OC)c2O)CC1	-1	-13	-10	101	-2
CSc1ccccc1NC(=O)c1ccccc1N(Cc1ccccc1)S(C)(=O)=O	59*	-9	-4	107	2
COc1cccc(C2CC(c3ccccc3OC)n3ncnc3N2)c1 (centres undefined)	-2	0	-1	595*[fluorescence artefact?]	9
Cc1cc2oc(=O)cc(COC(=O)c3n[nH]c4ccccc34)c2cc1C	21	-1	24	338*	5
Clc1ccc(Br)cc1-c1nc(-c2cccnc2)no1	27	10	38	207*[fluorescence artefact?]	2
COc1ccc(CC(=O)OCC(=O)Nc2ncc(Cl)cc2Cl)cc1OC	-4	-7	-2	99	4
O=C(C[C@@H](C(=O)O)N1CCOCC1)c1ccccc1	x	32	x	x	x
CCOC(=O)C(CC)Sc1nnc2c3cc(C)ccc3n(C)c2n1 (centres undefined)	-8	0	9	83	-1
COC(=O)c1ccc(CSc2ncn[nH]2)o1	86*[fluorescence artefact?]	4	-8	107	7
O=C(Nc1nnc(-c2ccccc2Cl)o1)c1nc2ccccc2s1	20	-3	24	76	7
O=C(Nc1cccnc1)c1cc(-c2ccc3c(c2)OCO3)on1	17	8	29	405*	6
SMILES	ERb SRC1 inh	Smad3 FoxH1 inh	ERa SRC1 inh	ERa coact pot	Candida biofilm
C[C@@H]1NCC[C@H](CC(=O)O)[C@H]1CC(=O)O	x	11	x	x	x
Cc1cc(C)c(S(=O)(=O)N2CCC(C(=O)NCc3ccc(Cl)cc3Cl)CC2)c(C)c1	-1	0	-4	91	69*
CCOC(=O)C(C)(C)[C@H](O)C(C)C	x	-11	x	x	x
C/C(N)=C(/C#N)C(=O)CSc1nnnn1-c1ccc(C)cc1	64*	11	51*[fluorescence artefact?]	59	10
NS(=O)(=O)c1ccc(N=Nc2c[nH]c(=O)c(O)c2)cc1	x	78*	x	x	x
CC(=O)[C@@H](C)CCO[C@]1(C)OCC[C@@H]1C	x	-5	x	x	x
CC(N=C1NS(=O)(=O)c2ccccc21)c1ccccc1 (centres undefined)	0	3	2	115	4
Nc1ccn([C@H]2O[C@H](COC(=O)C34CC5CC(CC(C5)C3)C4)[C@@H](O)[C@@H]2O)c(=O)n1	x	-1	x	x	x
Cc1[nH]n(C(C)(C)C)c(=O)c1Sc1ccccc1	-15	-1	-13	120	6
COc1ccc(-n2c(Cc3cccn3C)nnc2SCC(=O)NC2CCCCC2)cc1	-5	12	8	114	64*
Cc1nnc(Sc2c(N)n(C)c(=O)n(C)c2=O)s1	-3	-3	0	104	2
CC1Cc2ccccc2N1C(=O)CCn1c(=O)sc2ccccc21 (centres undefined)	-13	11	-7	119	8
CCCn1c(=O)c2ccccc2n2c(SCC(=O)Nc3cc(C)on3)nnc12	100*[fluorescence artefact?]	10	7	93	3
CC1=C(C(=O)OC(C)C)C(c2ccc(F)cc2)NC(=O)N1 (centres undefined)	-1	-9	2	109	-1
COc1ccc(-c2nc(N)ncc2Oc2ccccc2Br)c(O)c1	36	6	24	241*[fluorescence artefact?]	8
CCN1CCCCC(=N/O)/C(=N\O)CCCC1	x	3	x	x	x
CCNC(=O)NC(=O)COc1ccccc1C#N	-24	-10	-25	332*[fluorescence artefact?]	-4
Cc1nn(-c2ccccc2)c(C)c1C(=O)OC/C(O)=C(\C#N)c1nc2ccccc2[nH]1	23	1	56*[fluorescence artefact?]	60	3
Cc1cccc(-n2c(SCc3cc(=O)n4c(C)cccc4n3)nc3[nH]ncc3c2=O)c1	53*	9	-6	82	-3
N[C@@H](CSCc1ccccc1)C(=O)O	x	1	x	x	x
CCCNCC1COc2ccccc2O1 (centres undefined)	80*	37	84*[fluorescence artefact?]	49	-1
Oc1ccc2ccccc2c1Cc1c(O)ccc2ccccc12	x	7	x	x	x
Cc1nn(CC(=O)Nc2ccc(C(=O)N3CCCC3)cc2)c(=O)c2ccccc12	-5	-9	-2	119	-1
Cc1ccc(NC(=O)c2ccc(OC(=O)CCN3C(=O)c4ccccc4C3=O)cc2)cc1	12	-6	21	372*[fluorescence artefact?]	-3
O=S(=O)(NC1CCCC1)c1ccc(S(=O)(=O)NC2CCCC2)cc1	-4	-1	-2	107	5
SMILES	ERb SRC1 inh	Smad3 FoxH1 inh	ERa SRC1 inh	ERa coact pot	Candida biofilm
COc1cc(OC)cc(C(=O)n2cnnc2N)c1	-6	19	9	101	4
Cc1ccc(C)c(OCC(=O)NCCN(C)C)c1	-3	-13	-6	98	0
O=c1[nH]c2ccccc2c(=O)n1Cc1ccco1	63*	-1	-2	98	6
O=C(Oc1ccc(N2C(=O)CCC2=O)cc1)c1ccco1	4	-2	60*	103	3
O=C(NCCCCCCNC(=O)c1ccc(Br)s1)c1ccc(Br)s1	58*[fluorescence artefact?]	-55	82*[fluorescence artefact?]	417*	-4
COC(=O)c1ccc2c(=O)n(CCCCCC(=O)NCc3ccccc3)c(=O)[nH]c2c1	52*[fluorescence artefact?]	2	85*[fluorescence artefact?]	72	5
